Measured values taken from the supplement of paper PMC10849652.
About 7,900 targets were measured; listed, in parts, are those with a hit and a random draw of the rest. About 0.6% of all pairs of compound and target were hits.

Columns and labels:
Experiment in all cases: log2 fold change, soluble protein after heating vs DMSO (PISA); higher = thermal stabilisation; K562 cells, 10 uM, 30 min; active = over 0.2 and 3.5 SD of the protein, either way, in both replicates (recomputed)
[1] = compound: C1=CC=C(C=C1)[C@H](COC2=CC3=C(C=C2)NC(=O)N3)NC(=O)C4=CC=CN(C4=O)CC5=CC(=C(C=C5)F)F
Outline: (§1)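 K562 cells at 2×10^6 cells/mL were treated with 10 μM compound for 30 min. Aliquots were heated for 3 min across 48°C-58°C, pooled, and extracted in PBS with 0.5% NP-40 at 4°C; soluble protein was the supernatant after 21,000xg for 90 min. Soluble protein was quantified by TMTpro 16plex LC-MS/MS with channel sums equalised, and reported as log2 fold change in thermal stability against DMSO controls, with values from duplicates.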

[2] = compound: CC1=C(SC2=C1C(=N[C@H](C3=NN=C(N32)C)CC(=O)N)C4=CC=C(C=C4)Cl)C
Outline: as §1

[3] = compound: CC1=C2C(=CC=C1)N=C(N(C2=O)C3=CC=CC=C3C)CN4C=NC5=C(N=CN=C54)N
Outline: as §1

[4] = compound: Cc1sc2c(c1C)C(c1ccc(Cl)cc1)=N[C@@H](CC(=O)OC(C)(C)C)c1nnc(C)n1-2
Outline: as §1

[5] = compound: c1ccc([C@@H]2C[C@H]2NC2CCNCC2)cc1
Outline: as §1

Measured: log2 fold change

NRDC isoform 2 (UniProt O43847)
UniProt O43847, sequence (O43847 whole entry, looked up): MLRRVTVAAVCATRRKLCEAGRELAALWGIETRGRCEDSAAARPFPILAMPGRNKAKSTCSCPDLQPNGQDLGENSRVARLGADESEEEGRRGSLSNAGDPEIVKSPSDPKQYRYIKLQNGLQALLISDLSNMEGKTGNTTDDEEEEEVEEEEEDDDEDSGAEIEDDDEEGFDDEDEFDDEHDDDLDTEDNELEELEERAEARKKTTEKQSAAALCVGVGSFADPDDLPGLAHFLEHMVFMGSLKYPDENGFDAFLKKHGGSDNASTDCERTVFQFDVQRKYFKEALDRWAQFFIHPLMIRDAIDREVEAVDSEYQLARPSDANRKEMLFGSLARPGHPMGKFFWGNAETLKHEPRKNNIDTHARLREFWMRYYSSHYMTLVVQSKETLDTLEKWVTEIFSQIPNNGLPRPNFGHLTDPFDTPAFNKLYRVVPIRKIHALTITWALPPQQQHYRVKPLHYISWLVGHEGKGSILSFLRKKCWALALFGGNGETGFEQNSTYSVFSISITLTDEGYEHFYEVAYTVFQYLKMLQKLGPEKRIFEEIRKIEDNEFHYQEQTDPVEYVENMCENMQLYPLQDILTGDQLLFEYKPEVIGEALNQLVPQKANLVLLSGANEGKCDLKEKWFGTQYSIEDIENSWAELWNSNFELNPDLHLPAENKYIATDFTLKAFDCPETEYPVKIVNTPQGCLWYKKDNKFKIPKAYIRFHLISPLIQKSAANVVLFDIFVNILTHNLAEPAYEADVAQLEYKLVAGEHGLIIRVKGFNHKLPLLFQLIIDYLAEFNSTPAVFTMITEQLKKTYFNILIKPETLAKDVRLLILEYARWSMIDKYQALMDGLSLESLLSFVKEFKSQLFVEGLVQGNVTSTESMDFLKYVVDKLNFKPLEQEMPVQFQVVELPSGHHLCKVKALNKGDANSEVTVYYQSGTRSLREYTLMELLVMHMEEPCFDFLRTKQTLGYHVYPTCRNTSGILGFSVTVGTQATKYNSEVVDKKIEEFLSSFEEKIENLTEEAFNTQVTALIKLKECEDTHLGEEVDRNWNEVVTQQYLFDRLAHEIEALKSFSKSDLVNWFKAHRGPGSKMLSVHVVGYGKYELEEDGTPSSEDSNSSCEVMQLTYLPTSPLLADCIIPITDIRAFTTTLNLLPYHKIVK
inactive: [1] -0.058 | [2] 0.04 | [3] 0.037 | [4] -0.023 | [5] 0

NCOR1 (UniProt O75376)
inactive: [1] -0.102 | [2] 0.06 | [3] 0.002 | [4] 0.016 | [5] -0.111

OAT (UniProt P04181)
inactive: [1] -0.019 | [2] 0.083 | [3] 0.05 | [4] -0.024 | [5] -0.045

NDUFB1 (UniProt O75438)
inactive: [1] -0.004 | [2] -0.059 | [3] -0.056 | [4] -0.138 | [5] 0.055

NMT1 (UniProt P30419)
inactive: [1] 0 | [2] 0.032 | [3] -0.001 | [4] 0.076 | [5] -0.018

P4HA2 (UniProt O15460)
inactive: [1] 0.006 | [2] -0.033 | [3] -0.014 | [4] -0.007 | [5] -0.043

NR2C2AP isoform 2 (UniProt Q86WQ0)
inactive: [1] -0.016 | [2] 0.043 | [3] 0.081 | [4] -0.067 | [5] 0.032

NDUFA7 (UniProt O95182)
inactive: [1] 0.007 | [2] 0.002 | [3] 0.007 | [4] 0.008 | [5] 0.034

MKRN2 (UniProt Q9H000)
inactive: [1] 0.029 | [2] 0.046 | [3] 0.143 | [4] 0.122 | [5] -0.017

MRPS26 (UniProt Q9BYN8)
inactive: [1] -0.075 | [2] 0.061 | [3] -0.012 | [4] -0.009 | [5] 0.013

MON1B (UniProt Q7L1V2)
inactive: [1] -0.032 | [2] 0.044 | [3] 0.056 | [4] -0.008 | [5] -0.064

NCKAP1 isoform 2 (UniProt Q9Y2A7)
inactive: [1] -0.037 | [2] 0.035 | [3] 0.003 | [4] 0.007 | [5] -0.004

MRPS27 isoform 2 (UniProt Q92552)
inactive: [1] -0.063 | [2] 0.04 | [3] 0.01 | [4] 0.035 | [5] -0.059

NUP98 (UniProt P52948)
inactive: [1] -0.041 | [2] 0.032 | [3] 0.071 | [4] -0.005 | [5] -0.011

NMU (UniProt P48645)
UniProt P48645, sequence (P48645 whole entry, looked up): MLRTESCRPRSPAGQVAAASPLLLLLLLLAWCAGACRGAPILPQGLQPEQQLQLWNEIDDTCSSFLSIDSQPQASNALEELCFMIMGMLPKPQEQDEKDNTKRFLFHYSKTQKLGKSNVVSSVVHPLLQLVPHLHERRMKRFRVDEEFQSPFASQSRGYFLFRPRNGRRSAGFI
inactive: [1] -0.109 | [2] 0.008 | [3] -0.03 | [4] 0.066 | [5] -0.086

MRPS16 (UniProt Q9Y3D3)
inactive: [1] -0.006 | [2] -0.033 | [3] -0.009 | [4] 0.014 | [5] -0.074

NA, A0A494C071
inactive: [1] -0.172 | [2] -0.016 | [3] 0.236 | [4] 0.07 | [5] 0.072

NRF1 isoform 4 (UniProt Q16656)
inactive: [1] -0.045 | [2] 0.001 | [3] 0.085 | [4] -0.043 | [5] -0.039

MRPS33 (UniProt Q9Y291)
inactive: [1] 0.005 | [2] -0.057 | [3] -0.114 | [4] 0.098 | [5] -0.002

OGFR (UniProt Q9NZT2)
inactive: [1] -0.016 | [2] -0.057 | [3] 0.016 | [4] 0.095 | [5] -0.046

NAA11 (UniProt Q9BSU3)
inactive: [1] 0.009 | [2] 0.042 | [3] 0.049 | [4] -0.12 | [5] -0.049

NUMB (UniProt P49757)
inactive: [1] 0 | [2] 0.035 | [3] 0.046 | [4] 0.023 | [5] -0.009

NECTIN2 (UniProt Q92692)
inactive: [1] 0.017 | [2] 0.031 | [3] -0.019 | [4] -0.009 | [5] -0.012

MRPL46 (UniProt Q9H2W6)
inactive: [1] 0 | [2] -0.1 | [3] -0.037 | [4] 0.009 | [5] 0.026

MT-ND4 (UniProt P03905)
inactive: [1] -0.124 | [2] -0.017 | [3] -0.045 | [4] -0.057 | [5] 0.036

NCAPG (UniProt Q9BPX3)
inactive: [1] -0.033 | [2] 0.019 | [3] 0.101 | [4] -0.002 | [5] -0.002

NOS1AP (UniProt O75052)
inactive: [1] -0.109 | [2] 0.025 | [3] 0.362 | [4] -0.141 | [5] -0.178

NA, A0A0B4J2A0
inactive: [1] -0.035 | [2] -0.005 | [3] 0.015 | [4] -0.097 | [5] -0.007

NEDD4 isoform 4 (UniProt P46934)
UniProt P46934, sequence (P46934 whole entry, looked up): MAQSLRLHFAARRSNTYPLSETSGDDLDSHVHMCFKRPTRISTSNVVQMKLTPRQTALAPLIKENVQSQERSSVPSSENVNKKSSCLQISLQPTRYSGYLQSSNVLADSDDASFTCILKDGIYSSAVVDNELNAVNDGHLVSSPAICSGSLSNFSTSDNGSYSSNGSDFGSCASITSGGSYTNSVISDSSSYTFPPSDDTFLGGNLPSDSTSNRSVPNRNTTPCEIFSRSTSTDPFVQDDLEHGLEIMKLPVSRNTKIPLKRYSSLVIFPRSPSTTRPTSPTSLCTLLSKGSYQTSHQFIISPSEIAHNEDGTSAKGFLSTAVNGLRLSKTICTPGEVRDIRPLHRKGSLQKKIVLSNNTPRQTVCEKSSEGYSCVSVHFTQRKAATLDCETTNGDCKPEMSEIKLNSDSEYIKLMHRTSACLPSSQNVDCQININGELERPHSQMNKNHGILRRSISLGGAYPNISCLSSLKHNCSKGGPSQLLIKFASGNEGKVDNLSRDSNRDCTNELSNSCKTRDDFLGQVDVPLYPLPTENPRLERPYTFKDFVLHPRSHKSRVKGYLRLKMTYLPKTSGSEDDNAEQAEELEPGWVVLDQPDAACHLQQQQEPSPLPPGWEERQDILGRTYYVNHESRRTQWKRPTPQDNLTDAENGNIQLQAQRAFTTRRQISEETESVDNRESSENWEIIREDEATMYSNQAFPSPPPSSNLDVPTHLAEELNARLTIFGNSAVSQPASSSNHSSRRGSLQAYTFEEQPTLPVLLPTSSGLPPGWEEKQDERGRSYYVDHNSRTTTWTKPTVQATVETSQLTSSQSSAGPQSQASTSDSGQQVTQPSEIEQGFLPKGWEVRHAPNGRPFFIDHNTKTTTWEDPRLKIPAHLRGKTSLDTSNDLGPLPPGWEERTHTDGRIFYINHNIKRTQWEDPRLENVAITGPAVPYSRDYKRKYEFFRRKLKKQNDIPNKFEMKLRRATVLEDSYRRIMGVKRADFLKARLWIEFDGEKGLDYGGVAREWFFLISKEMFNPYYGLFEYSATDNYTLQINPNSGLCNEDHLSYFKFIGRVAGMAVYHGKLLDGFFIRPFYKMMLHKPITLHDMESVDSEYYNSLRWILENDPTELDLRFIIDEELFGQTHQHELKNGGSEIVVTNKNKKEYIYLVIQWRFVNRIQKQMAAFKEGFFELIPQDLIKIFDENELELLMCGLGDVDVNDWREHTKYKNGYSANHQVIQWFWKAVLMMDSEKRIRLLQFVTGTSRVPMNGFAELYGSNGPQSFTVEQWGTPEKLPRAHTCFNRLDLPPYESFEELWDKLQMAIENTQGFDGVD
inactive: [1] -0.006 | [2] 0.103 | [3] 0.081 | [4] 0.002 | [5] -0.007

NIPSNAP2 (UniProt O75323)
inactive: [1] -0.038 | [2] 0.008 | [3] 0.036 | [4] -0.019 | [5] -0.051

NEU1 (UniProt Q99519)
inactive: [1] -0.116 | [2] 0.004 | [3] 0.047 | [4] -0.043 | [5] -0.025

MSH2 (UniProt P43246)
inactive: [1] -0.041 | [2] 0.051 | [3] 0.105 | [4] -0.037 | [5] 0.01

NOL7 (UniProt Q9UMY1)
inactive: [1] 0.168 | [2] -0.221 | [3] -0.265 | [4] 0.188 | [5] 0.057

MLST8 (UniProt Q9BVC4)
inactive: [1] -0.038 | [2] 0.062 | [3] 0.082 | [4] -0.05 | [5] -0.071

MRPS10 (UniProt P82664)
inactive: [1] -0.019 | [2] -0.102 | [3] 0.065 | [4] 0.132 | [5] 0.025

MND1 (UniProt Q9BWT6)
inactive: [1] 0.009 | [2] 0.012 | [3] 0.081 | [4] 0.088 | [5] 0.102

MSH6 (UniProt P52701)
inactive: [1] -0.24 | [2] 0.08 | [3] 0.127 | [4] -0.056 | [5] -0.008

NUP210 (UniProt Q8TEM1)
inactive: [1] -0.083 | [2] 0.059 | [3] 0.037 | [4] -0.013 | [5] -0.028

NCK1 (UniProt P16333)
inactive: [1] -0.077 | [2] 0.025 | [3] 0.168 | [4] 0.044 | [5] -0.085

NAPG (UniProt Q99747)
inactive: [1] -0.036 | [2] 0.044 | [3] 0.073 | [4] -0.023 | [5] -0.077

NKAP (UniProt Q8N5F7)
inactive: [1] -0.013 | [2] 0.148 | [3] 0.049 | [4] 0.078 | [5] 0.171

MSTO1 (UniProt Q9BUK6)
inactive: [1] -0.041 | [2] 0.046 | [3] 0.002 | [4] -0.005 | [5] -0.071

MKNK1 (UniProt Q9BUB5)
inactive: [1] -0.056 | [2] 0.039 | [3] 0.065 | [4] 0.03 | [5] -0.009

NTMT1 (UniProt Q9BV86)
inactive: [1] 0.001 | [2] 0.034 | [3] 0.079 | [4] -0.118 | [5] -0.049

NSMCE4A (UniProt Q9NXX6)
inactive: [1] 0.123 | [2] 0.03 | [3] -0.088 | [4] -0.037 | [5] -0.014

NME7 (UniProt Q9Y5B8)
UniProt Q9Y5B8, sequence (Q9Y5B8 whole entry, looked up): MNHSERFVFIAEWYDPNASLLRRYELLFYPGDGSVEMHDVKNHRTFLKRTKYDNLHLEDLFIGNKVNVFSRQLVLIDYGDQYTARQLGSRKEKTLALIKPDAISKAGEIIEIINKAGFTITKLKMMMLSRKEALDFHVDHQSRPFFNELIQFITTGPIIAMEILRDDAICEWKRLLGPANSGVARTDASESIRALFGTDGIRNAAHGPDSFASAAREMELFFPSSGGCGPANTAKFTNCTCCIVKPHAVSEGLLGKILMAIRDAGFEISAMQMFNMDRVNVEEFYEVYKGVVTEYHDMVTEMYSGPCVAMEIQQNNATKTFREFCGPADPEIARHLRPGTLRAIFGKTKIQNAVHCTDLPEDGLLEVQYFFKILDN
inactive: [1] -0.112 | [2] 0.098 | [3] 0.175 | [4] 0.096 | [5] -0.038

MTOR (UniProt P42345)
inactive: [1] -0.044 | [2] 0.021 | [3] 0.092 | [4] -0.001 | [5] -0.028

NUP107 (UniProt P57740)
inactive: [1] -0.02 | [2] -0.043 | [3] 0.051 | [4] 0.052 | [5] 0.025

NPM3 (UniProt O75607)
UniProt O75607, sequence (O75607 whole entry, looked up): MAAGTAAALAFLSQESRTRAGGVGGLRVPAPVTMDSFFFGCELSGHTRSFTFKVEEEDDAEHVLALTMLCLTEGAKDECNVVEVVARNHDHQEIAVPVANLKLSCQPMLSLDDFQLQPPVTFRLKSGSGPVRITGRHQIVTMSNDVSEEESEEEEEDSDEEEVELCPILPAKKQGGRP
inactive: [1] 0.066 | [2] -0.08 | [3] -0.087 | [4] 0.107 | [5] -0.019

MYH10 isoform 3 (UniProt P35580)
inactive: [1] -0.003 | [2] 0.043 | [3] 0.056 | [4] -0.023 | [5] -0.013

NOL11 (UniProt Q9H8H0)
UniProt Q9H8H0, sequence (Q9H8H0 whole entry, looked up): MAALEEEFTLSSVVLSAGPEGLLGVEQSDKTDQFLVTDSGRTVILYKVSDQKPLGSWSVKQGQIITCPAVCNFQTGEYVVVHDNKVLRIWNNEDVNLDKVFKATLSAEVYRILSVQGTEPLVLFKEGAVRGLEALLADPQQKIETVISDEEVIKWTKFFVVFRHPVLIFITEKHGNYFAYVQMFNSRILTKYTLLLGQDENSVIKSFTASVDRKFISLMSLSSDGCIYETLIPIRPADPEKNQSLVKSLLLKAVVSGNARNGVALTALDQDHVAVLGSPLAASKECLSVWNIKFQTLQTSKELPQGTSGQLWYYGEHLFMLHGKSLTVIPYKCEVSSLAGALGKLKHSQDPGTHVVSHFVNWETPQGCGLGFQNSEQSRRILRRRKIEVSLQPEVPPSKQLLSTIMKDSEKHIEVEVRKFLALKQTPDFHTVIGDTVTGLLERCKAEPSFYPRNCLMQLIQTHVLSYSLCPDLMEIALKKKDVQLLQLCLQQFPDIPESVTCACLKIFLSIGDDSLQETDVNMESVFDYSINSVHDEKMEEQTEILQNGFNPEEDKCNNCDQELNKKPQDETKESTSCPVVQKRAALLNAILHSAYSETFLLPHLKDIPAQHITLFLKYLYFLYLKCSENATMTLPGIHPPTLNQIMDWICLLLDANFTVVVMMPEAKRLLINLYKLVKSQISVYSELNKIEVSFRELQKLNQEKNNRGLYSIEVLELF
inactive: [1] 0.007 | [2] 0 | [3] -0.008 | [4] -0.014 | [5] 0.025

NFX1 (UniProt Q12986)
UniProt Q12986, sequence (Q12986 whole entry, looked up): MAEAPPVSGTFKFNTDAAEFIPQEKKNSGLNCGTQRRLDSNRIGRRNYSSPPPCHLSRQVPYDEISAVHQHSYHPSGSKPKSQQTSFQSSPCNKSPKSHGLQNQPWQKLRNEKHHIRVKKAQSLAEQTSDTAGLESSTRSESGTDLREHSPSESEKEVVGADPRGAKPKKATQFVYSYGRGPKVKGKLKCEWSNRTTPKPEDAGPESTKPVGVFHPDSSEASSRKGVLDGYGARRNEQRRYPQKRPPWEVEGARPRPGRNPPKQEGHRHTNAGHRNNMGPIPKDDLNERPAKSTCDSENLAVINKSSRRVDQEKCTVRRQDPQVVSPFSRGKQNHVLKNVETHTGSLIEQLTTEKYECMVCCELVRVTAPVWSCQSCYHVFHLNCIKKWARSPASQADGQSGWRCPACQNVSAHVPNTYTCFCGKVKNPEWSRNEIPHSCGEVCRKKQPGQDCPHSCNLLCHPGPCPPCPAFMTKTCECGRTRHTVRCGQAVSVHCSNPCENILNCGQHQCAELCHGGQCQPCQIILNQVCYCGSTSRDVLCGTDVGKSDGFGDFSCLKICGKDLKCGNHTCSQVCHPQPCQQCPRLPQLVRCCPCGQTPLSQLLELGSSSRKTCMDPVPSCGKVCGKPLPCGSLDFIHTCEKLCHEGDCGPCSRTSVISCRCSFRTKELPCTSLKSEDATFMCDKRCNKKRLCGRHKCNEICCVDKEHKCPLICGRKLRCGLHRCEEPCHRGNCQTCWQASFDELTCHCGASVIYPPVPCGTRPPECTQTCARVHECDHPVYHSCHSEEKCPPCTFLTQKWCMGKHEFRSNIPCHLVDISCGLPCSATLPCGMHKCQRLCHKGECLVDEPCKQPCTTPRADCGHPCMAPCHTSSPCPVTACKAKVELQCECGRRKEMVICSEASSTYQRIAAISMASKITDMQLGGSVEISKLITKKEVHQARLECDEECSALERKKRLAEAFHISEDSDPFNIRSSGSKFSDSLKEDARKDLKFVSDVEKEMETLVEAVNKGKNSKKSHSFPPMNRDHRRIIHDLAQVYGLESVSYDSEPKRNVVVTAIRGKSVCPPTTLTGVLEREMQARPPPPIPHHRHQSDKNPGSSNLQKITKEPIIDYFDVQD
inactive: [1] -0.011 | [2] -0.161 | [3] -0.068 | [4] 0.115 | [5] -0.163

MRPL34 (UniProt Q9BQ48)
inactive: [1] 0 | [2] -0.154 | [3] -0.073 | [4] 0.058 | [5] -0.051
